Compound activity from PubChem.
Most compounds without a hit are left out; they make up all but 2% or so of the library.
TLR4-MyD88 BLA = inhibitors of TLR4-MyD88 association in cells, primary screen, cell-based, HeLa CL3-4, BLA complementation, FRET ratio; Toll-like receptor 4 (Homo sapiens) + Myeloid differentiation primary response protein …; HeLa CL3-4 TLR4/MyD88 BLA complementation; inhibition, % at 8.4 µM; 200,000 compounds, 0.18% hits; AID 861, 2007; in the data active = inhibition above about 25%
Target sequence (O00206 whole entry, looked up): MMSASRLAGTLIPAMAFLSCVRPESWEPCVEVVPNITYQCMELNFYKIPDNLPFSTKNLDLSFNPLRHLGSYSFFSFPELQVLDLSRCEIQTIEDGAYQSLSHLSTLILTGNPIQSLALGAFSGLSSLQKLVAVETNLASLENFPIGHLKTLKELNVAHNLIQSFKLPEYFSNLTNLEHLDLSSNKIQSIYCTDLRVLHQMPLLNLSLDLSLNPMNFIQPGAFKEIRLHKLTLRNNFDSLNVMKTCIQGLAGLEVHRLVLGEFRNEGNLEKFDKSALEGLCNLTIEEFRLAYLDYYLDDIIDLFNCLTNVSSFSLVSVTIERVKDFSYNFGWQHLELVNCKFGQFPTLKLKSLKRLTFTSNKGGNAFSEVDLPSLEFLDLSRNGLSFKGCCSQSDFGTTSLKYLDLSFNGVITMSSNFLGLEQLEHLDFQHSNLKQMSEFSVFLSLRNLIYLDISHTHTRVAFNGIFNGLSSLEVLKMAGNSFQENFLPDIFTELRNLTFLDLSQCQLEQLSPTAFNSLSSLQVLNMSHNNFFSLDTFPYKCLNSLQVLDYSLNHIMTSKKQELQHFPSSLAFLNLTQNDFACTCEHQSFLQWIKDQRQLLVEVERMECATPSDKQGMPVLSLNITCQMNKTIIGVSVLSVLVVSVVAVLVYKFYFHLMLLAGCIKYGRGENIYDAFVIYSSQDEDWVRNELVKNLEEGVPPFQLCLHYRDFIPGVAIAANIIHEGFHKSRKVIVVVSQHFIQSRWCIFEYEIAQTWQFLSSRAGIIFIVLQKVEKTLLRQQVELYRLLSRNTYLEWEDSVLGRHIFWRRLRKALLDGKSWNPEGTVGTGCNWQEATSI
Target sequence (Q99836 whole entry, looked up): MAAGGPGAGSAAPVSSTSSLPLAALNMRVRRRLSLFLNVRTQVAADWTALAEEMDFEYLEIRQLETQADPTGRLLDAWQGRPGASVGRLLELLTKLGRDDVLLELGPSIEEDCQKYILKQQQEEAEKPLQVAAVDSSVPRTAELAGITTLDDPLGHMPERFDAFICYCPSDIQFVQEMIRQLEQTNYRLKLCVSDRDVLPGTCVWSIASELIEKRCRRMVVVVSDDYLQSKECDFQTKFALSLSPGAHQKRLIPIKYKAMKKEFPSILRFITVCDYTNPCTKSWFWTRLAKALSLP
ABHD5-PLIN5 inh = ABHD5-PLIN5 interaction inhibitors, primary screen, cell lysate, split luciferase complementation, luminescence; Perilipin-5 (Homo sapiens) + 1-acylglycerol-3-phosphate O-acyltransferase ABHD5 (Homo …; Split G. princeps luciferase complementation, 4 h; inhibition, % at 4 µM; 360,000 compounds, 0.78% hits; AID 602281, 2012;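 active = inhibition above the mean inhibition across every tested compound plus 3 SD, cut at about 22% in these data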
TLR9-MyD88 block = inhibitors of TLR9-MyD88 association in cells, primary screen, cell-based, CHO, BLA complementation, fluorescence; Toll-like receptor 9 (Homo sapiens) + Myeloid differentiation primary response protein …; CCF4 FRET ratio; 340,000 compounds, 0.21% hits; inhibition, % at 4.98 µM;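 active = inhibition above the mean over all tested compounds plus 3 SD, cut at about 21% in these data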
Exocytosis inh = LAMP-1 surface exposure blockers, TALL-104 cells – cell-based, flow cytometry, MLPCN library, primary screen. TALL-104 LAMP-1 surface exposure; cells stimulated with thapsigargin and PMA. inhibition, % at 10 µM. 360,000 compounds, 0.66% hits;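 active = inhibition above about 55%, limit read from the data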
B2AR ag = beta2AR agonists driving receptor internalization, primary screen, cell-based, FAP fluorogen, flow cytometry | Am2.2-beta2AR cells | Beta-2 adrenergic receptor (Homo sapiens), P07550 | response, % (concentration not given with the values) | 340,000 compounds, 0.43% hits;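 active = response above a set limit, near 3 SD of response in nonfluorescent compounds, cut at about 42% in these data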
NOD2-RIPK2 inh = NOD2-RIPK2 binding disruptors in cells, primary screen, fluorescence, CHO cells, BLA complementation | inhibition, % at 4.98 µM | AID 624267, 2012 | 360,000 compounds, 0.38% hits | CCF4 ratio | Receptor-interacting serine/threonine-protein kinase 2 (Homo sapiens), O43353; in the data active = inhibition above about 21%
Exocytosis CP01 = inhibitors of lytic granule exocytosis, confirmation, TALL-104 cells, flow cytometry, Cherry Pick01; LAMP-1 externalization; stimulated with PMA plus thapsigargin; AID 651954, 2012; 1,500 compounds, 11% hits; shares compounds with Exocytosis inh; inhibition, % at 10 µM; in the data active = inhibition above about 60%
Hits are given with their value; – = inactive; · = no result shown.

SMILES	TLR4-MyD88 BLA	ABHD5-PLIN5 inh	TLR9-MyD88 block	Exocytosis inh	B2AR ag	NOD2-RIPK2 inh	Exocytosis CP01
COCCn1c(-c2ccc(OC)cc2)nc2ccccc21	–	–	–	–	–	–	·
CN(C)CCCN(C(=O)c1ccc(C(=O)c2ccccc2)cc1)c1nc2ccc(F)cc2s1	·	–	–	59	–	–	–
CC1=C(C(=O)N(C(C)C)C(C)C)CC(CC(=O)NC(c2ccccc2)c2ccccc2)C(=O)N1Cc1ccc(C(C)(C)C)cc1 (configuration not stated)	·	–	·	–	·	–	·
CCOc1cccc(-c2nnc3n2N=C(c2cc(OC)ccc2OC)CS3)c1	–	–	–	75.1	–	–	–
CC(C)c1ccc(NC(=S)N2CCN(S(=O)(=O)c3ccccc3)CC2)cc1	·	–	–	65	–	–	–
CCC(=O)Nc1cc2[nH]c(=O)cc(C)c2cc1C	–	–	–	58.5	–	–	–
CCOC(=O)C1(Cc2cccc(Cl)c2)CCCN(C(=O)c2c(CC)noc2C)C1 (configuration not stated)	·	–	–	59	–	–	–
CCc1ccc(-c2cc(C)no2)cc1S(=O)(=O)N1CCOc2ccccc21	·	–	–	89	–	–	–
COC(=O)c1cn[nH]c1NC(=S)Nc1ccccc1C	–	–	–	–	–	–	·
CC(C)(C)c1ccc(C(=O)Nc2ccc(Cl)cc2)cc1	–	–	–	–	–	–	·
CCOC(=O)[C@]12CCC=C1N(Cc1ccco1)C(=O)[C@H](CC(=O)N1CCCC1)C2	·	–	·	–	·	–	·
Cc1ccc(S(=O)(=O)N2CC3C(=O)C[C@@H](c4ccccc4)N(S(=O)(=O)c4ccc(CCCOCCOCCNC(=O)OC(C)(C)C)cc4)C3CC2c2ccccc2)cc1 (some centres not stated)	·	–	·	–	·	–	·
CC1(C(=O)NCc2ccccc2)CN(S(C)(=O)=O)CC(=O)N1Cc1cccc(C(F)(F)F)c1 (configuration not stated)	·	–	·	–	·	–	·
CC(=O)c1ccc(S(=O)(=O)NCCC(=O)OCC(=O)N(Cc2ccccc2)C(C)(C)C)cc1	·	–	–	–	–	–	·
C[C@H](CO)N1C[C@H](C)[C@@H](CN(C)C(=O)Nc2ccccc2F)OCc2cnnn2CCCC1=O	·	–	–	–	·	–	·
CCOC(=O)N1CCC(N2C(=O)c3ccccc3C2Nc2cc(OC)c(OC)c(OC)c2)CC1 (configuration not stated)	–	–	–	–	–	–	·
COc1ccc(C)cc1NC(=O)c1nn(-c2ccccc2)cc1OC	·	–	–	100	–	–	–
Cc1ccccc1CN1C(=O)CSCC1(C)C(=O)NC(C)C (configuration not stated)	·	–	·	–	·	–	·
O=[N+]([O-])c1ccc(N2CCN(CC3CCCCC3)CC2)cc1	·	–	–	62.8	–	–	–
O=C(c1ccc2ccccc2c1)C1CCCN(C(=O)c2cccnc2)C1 (configuration not stated)	·	–	–	66	–	–	–
Cc1ccc(C)c(NC(=O)c2nc(-c3ccccc3)n(-c3ccccc3)n2)c1	–	–	–	68	–	–	–
Cc1ccc(Cc2c(-c3ccc(F)cc3)nc3c(C)cc(Br)cn23)cc1	·	–	·	–	·	–	·
COc1ccc(C(=O)C2CCCN(C(=O)c3cccnc3OC)C2)cc1F (configuration not stated)	–	–	–	77	–	–	–
CCOc1cccc(CN(C)CC2CCCN(CCc3ccc(Cl)cc3)C2)c1O (configuration not stated)	·	–	–	76	–	–	–
Cc1ccc(S(=O)(=O)N2C(=O)C(c3ccccc3)SC2=Nc2ccccc2)cc1 (configuration not stated)	–	–	–	–	–	–	·
SMILES	TLR4-MyD88 BLA	ABHD5-PLIN5 inh	TLR9-MyD88 block	Exocytosis inh	B2AR ag	NOD2-RIPK2 inh	Exocytosis CP01
COc1cc(NC(=O)c2cccc3c2C(=O)N(C2CCCCC2)C3)cc(OC)c1OC	·	–	–	94	–	–	–
FC(F)(F)c1cc(CCN2C(=S)NC[C@@H]2CC2CCCCC2)cc(C(F)(F)F)c1	·	–	–	86	–	–	–
CCc1cc2c(=O)nc3n(c2s1)Cc1ccccc1/C3=C(/O)c1cccc([N+](=O)[O-])c1	–	–	–	–	–	–	·
O=C(COC(=O)c1cc(=O)[nH]c2ccccc12)Nc1nc(-c2ccc(F)cc2)cs1	·	–	–	–	–	–	·
c1ccc(OCCN2CCN(C(c3ccccc3)c3ccccc3)CC2)cc1	·	–	–	84.2	–	–	–
CCCCn1c(NCc2ccc3c(c2)OCO3)nc2ccccc21	–	–	–	67	–	–	–
CN(C)S(=O)(=O)c1cccc(NC(=O)COc2ccc(S(=O)(=O)N3CCOCC3)cc2Cl)c1	·	–	–	–	–	–	·
COc1ccc(NC(=O)c2c(-c3c(Cl)cccc3Cl)noc2C)c(OC)c1	·	–	–	–	–	–	·
COc1ccc(OCCOC(=O)c2nc3nccc(C)n3n2)cc1	–	–	–	58.0	–	–	–
COc1ccc2[nH]c3c(C)c4ccncc4c(C)c3c2c1	·	–	–	70	–	–	–
CCCCc1nc(N2CCN(C(=O)c3ccco3)CC2)c(C#N)c2c1CCCC2	·	–	–	79	–	–	–
Cc1ccccc1OCC(O)CN(Cc1ccccc1O)C1CCCCC1 (configuration not stated)	–	–	–	67.8	–	–	–
O=C(Nc1ccccc1N1CCCCC1)c1cccc(OC(F)F)c1	·	–	–	99	–	–	–
COc1ccc(-c2cc(C(F)(F)F)nc(SCC(=O)N3CCOCC3)n2)cc1OC	–	–	–	–	–	–	·
COc1ccccc1CC(=O)c1ccc(OCc2ccccc2)cc1	·	–	–	81	–	–	–
CCc1nnc(NC(=O)c2nc(Cl)ccc2Cl)s1	·	–	–	–	–	–	·
COc1ccccc1-n1c(CCC(=O)O)ccc1-c1ccccc1	·	–	–	–	–	–	·
Cc1ccccc1CC1CCN(CCCNC(=O)Nc2ccccc2)CC1	·	–	–	63	–	–	–
COc1ccc(CCNC(=O)C2CCCN(S(=O)(=O)c3cc(C)ccc3OC)C2)cc1OC (configuration not stated)	·	–	–	–	–	–	·
CC(c1ccon1)N(C)Cc1c(C(=O)N(C)Cc2ccccc2)nc2ccccn12 (configuration not stated)	–	–	–	71.2	–	–	–
Cc1ccc2oc(=O)n(CCOc3ccccc3C)c2c1	–	–	–	64.5	–	–	–
COc1ccc(-c2csc3ncnc(N4CCN(c5ccc(OC)cc5)CC4)c23)cc1	·	–	–	–	–	–	·
